Common to all, as to test: NCI-60 one-dose screen, 48 h (100 = growth as untreated, 0 = no growth, -100 = all killed)
One assay concerns NCI-H23 lung. To be noted: 10 µM unless noted.
The test system of another assay is NCI-H226 lung. The note with it: 10 µM unless noted.
Another assay deals with NCI-H322M lung. To be noted: 10 µM unless noted.
The next assay has as its system HOP-62 NSCLC. The note with it: 10 µM unless noted.
The test system of the next assay is NCI-H460 lung. The note with it: 10 µM unless noted.
Another assay relates to HOP-92 NSCLC. The note with it: 10 µM unless noted.
Another assay has as its system NCI-H522 lung. The note with it: 10 µM unless noted.
The next assay deals with A549/ATCC NSCLC. The note with it: 10 µM unless noted.
The test system of another assay is 786-0 renal. The note with it: 10 µM unless noted.
The next assay concerns COLO 205 colon. To be noted: 10 µM unless noted.
A further assay concerns DU-145 prostate. To be noted: 10 µM unless noted.
A further assay deals with K-562 leukemia. To be noted: 10 µM unless noted.
For a further assay, the system named is MALME-3M melanoma. To be noted: 10 µM unless noted.
The next assay relates to MDA-MB-231 breast. To be noted: 10 µM unless noted.
Another assay concerns SF-268 CNS. To be noted: 10 µM unless noted.
The subject of the next assay is SF-295 CNS. To be noted: 10 µM unless noted.
In another assay the test system is SF-539 CNS. The note with it: 10 µM unless noted.
Another assay deals with UACC-257 melanoma. The note with it: 10 µM.
The next assay deals with M14 melanoma. To be noted: 10 µM unless noted.
A further assay deals with RXF 393 renal. To be noted: 10 µM unless noted.

Compounds without any hit were thinned out: in the full panel of roughly 83,000, 20% have a hit.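 Single-dose data. Exposure time 48 hours. Values below 10 considered active.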 Values without a mark were called inactive. Active and inactive are the calls of the source.

`COc1ccc(-c2cc(-c3cccc4ccccc34)n3c(n2)nc2ccccc23)cc1OC`: the growth with NCI-H23 lung was 44.7%; in the assay on NCI-H226 lung it was 19.8%; with NCI-H322M lung, 75.8%; in the assay on HOP-62 NSCLC, -0.816% (active); in the assay with NCI-H460 lung it was 3.44% (active); with HOP-92 NSCLC, 11.5%. Moreover, the growth is 48.1% with NCI-H522 lung; 24.2% in the assay on A549/ATCC NSCLC; 10.5% in the assay on 786-0 renal; 65.4% in the assay with COLO 205 colon; 15.7% in the assay with DU-145 prostate; 32.8% in the assay with K-562 leukemia. Also, the growth with MALME-3M melanoma is 16.9%; with MDA-MB-231 breast it was 66.7%; in the assay on SF-268 CNS it was 35.3%; in the assay on SF-295 CNS it was 2.25% (active); with SF-539 CNS, 31.1%; with UACC-257 melanoma, 60.8%. The growth in the assay with M14 melanoma is 36%.

On to `COc1ccc(C2CC(c3ccc(Nc4nc(NCCO)nc(Nc5ccc(Cl)cc5)n4)cc3)=Nc3c(N)nc(N)nc3N2)cc1` (configuration not stated), for which the growth is 57.8% in the assay with NCI-H23 lung; 88.7% with NCI-H226 lung; 93.2% with NCI-H322M lung; 37.4% in the assay with HOP-62 NSCLC; 63% in the assay on NCI-H460 lung; 74.6% with HOP-92 NSCLC. Further, the growth with NCI-H522 lung is 56.1%; in the assay with A549/ATCC NSCLC, 95.1%; in the assay on 786-0 renal, 71%; with COLO 205 colon, 92.1%; in the assay on DU-145 prostate, 73.1%; in the assay with K-562 leukemia it was -10.1% (active). In addition, the growth in the assay with MALME-3M melanoma is 113%; in the assay with MDA-MB-231 breast, 77.3%; with SF-268 CNS, 81.6%; in the assay on SF-295 CNS it was 82%; in the assay on SF-539 CNS, 84.4%; in the assay with UACC-257 melanoma, 113%. The growth in the assay on M14 melanoma is 94.7%.

`Cn1c2ccccc2c2c3c(c4c5ccc(Br)cc5oc4c21)C(=O)N(O)C3=O`: the growth in the assay on NCI-H23 lung was 80%; in the assay with NCI-H226 lung it was 70.9%; with NCI-H322M lung, 96.8%; in the assay on HOP-62 NSCLC, 59.8%; in the assay with NCI-H460 lung, 42.3%; in the assay with HOP-92 NSCLC it was 81.6%. Besides, the growth is 48.7% in the assay with NCI-H522 lung; 85.6% with A549/ATCC NSCLC; 89.8% in the assay on 786-0 renal; 86.7% with COLO 205 colon; 86.1% in the assay on DU-145 prostate; 61.7% with K-562 leukemia. In addition, the growth in the assay with MALME-3M melanoma was 113%; with MDA-MB-231 breast, 94.5%; in the assay on SF-268 CNS, 78.6%; with SF-295 CNS it was 53.4%; with SF-539 CNS it was 96.2%; in the assay on UACC-257 melanoma, 94.2%. For the same compound, the growth with M14 melanoma is 89.3%.

With `CC1(C)CC[C@]2(C(=O)N3CCCNCC3)CC[C@]3(C)C(=CC[C@@H]4[C@@]5(C)CCC(=O)C(C)(C)[C@@H]5CC[C@]43C)[C@H]2C1`, the growth in the assay on NCI-H23 lung is 101%; in the assay with NCI-H226 lung it was 103%; in the assay with NCI-H322M lung, 101%; in the assay on HOP-62 NSCLC it was 109%; with NCI-H460 lung, 106%; in the assay with HOP-92 NSCLC, 96.6%. For the same compound, the growth with NCI-H522 lung was 98.6%; in the assay on A549/ATCC NSCLC, 106%; with 786-0 renal, 99.5%; with COLO 205 colon, 115%; with DU-145 prostate, 108%; with K-562 leukemia, 96.8%. Moreover, the growth was 110% in the assay on MALME-3M melanoma; 106% in the assay on MDA-MB-231 breast; 102% in the assay on SF-268 CNS; 104% in the assay with SF-295 CNS; 97.2% with SF-539 CNS; 105% in the assay with UACC-257 melanoma. In addition, the growth in the assay on M14 melanoma was 110%.

With `COc1ccc2oc3c4[nH]c5ccccc5c4c4c(c3c2c1)C(=O)N(O)C4=O`, the growth is 91.8% in the assay with NCI-H23 lung; 93.8% with NCI-H226 lung; 108% in the assay with NCI-H322M lung; 102% with HOP-62 NSCLC; 99.5% with NCI-H460 lung; 81% in the assay with HOP-92 NSCLC. In addition, the growth in the assay on NCI-H522 lung is 99.3%; in the assay on A549/ATCC NSCLC, 108%; in the assay on 786-0 renal it was 101%; with COLO 205 colon, 111%; in the assay on DU-145 prostate it was 101%; with K-562 leukemia, 98.3%. The growth is 105% with MALME-3M melanoma; 95.7% with MDA-MB-231 breast; 100% with SF-268 CNS; 106% in the assay with SF-295 CNS; 98% with SF-539 CNS; 106% in the assay with UACC-257 melanoma. For the same compound, the growth in the assay on M14 melanoma was 102%.

With `C=C(C)C(=O)O[C@H]1C[C@@]2(C)OC(=CC2=O)/C(CO)=C\[C@H]2OC(=O)C(=C)[C@H]12`, the growth in the assay with NCI-H23 lung was -35.2% (active); in the assay on NCI-H226 lung it was -39.3% (active); in the assay with NCI-H322M lung, 87.6%; in the assay on HOP-62 NSCLC it was 58.9%; with NCI-H460 lung, 12.5%; with HOP-92 NSCLC it was -61.4% (active). For the same compound, the growth is -68.3% (active) in the assay with NCI-H522 lung; 65.7% in the assay with A549/ATCC NSCLC; -66.5% (active) in the assay on 786-0 renal; -72.9% (active) in the assay on COLO 205 colon; -25.2% (active) in the assay on DU-145 prostate; -68.8% (active) in the assay on MALME-3M melanoma. Further, the growth is -54% (active) with MDA-MB-231 breast; -67.6% (active) with RXF 393 renal; -13.8% (active) with SF-268 CNS; 32.6% with SF-295 CNS; -82.9% (active) in the assay on SF-539 CNS; -34% (active) in the assay on UACC-257 melanoma. The growth with M14 melanoma is -34% (active).

Consider `Cn1c2ccc(Br)cc2c2c3c(c4c5cc(F)ccc5oc4c21)C(=O)N(O)C3=O`, for which the growth in the assay with NCI-H23 lung was 77.2%; with NCI-H226 lung it was 90.8%; with NCI-H322M lung, 103%; with HOP-62 NSCLC it was 47.1%; with NCI-H460 lung it was 45.9%; in the assay with HOP-92 NSCLC, 82.5%. Also, the growth was 72.1% in the assay with NCI-H522 lung; 98.4% in the assay with A549/ATCC NSCLC; 97.6% in the assay with 786-0 renal; 93.7% in the assay on COLO 205 colon; 88.1% with DU-145 prostate; 82.8% with K-562 leukemia. Besides, the growth with MALME-3M melanoma is -95.9% (active); with MDA-MB-231 breast, 85.3%; in the assay with SF-268 CNS, 70.7%; in the assay with SF-295 CNS it was 89.9%; in the assay with SF-539 CNS it was 83.5%; in the assay on UACC-257 melanoma it was 104%. The growth in the assay on M14 melanoma was 89.4%.

With `COc1ccc(NC(=O)Cn2cc(CN3C(=O)c4ccc([N+](=O)[O-])cc4C3=O)nn2)cc1`, the growth with NCI-H23 lung is 99.7%; in the assay with NCI-H226 lung, 96.4%; in the assay on NCI-H322M lung, 106%; in the assay with HOP-62 NSCLC, 107%; with NCI-H460 lung it was 106%; with HOP-92 NSCLC, 85.6%. Also, the growth in the assay with NCI-H522 lung is 99.9%; with A549/ATCC NSCLC, 102%; with 786-0 renal, 107%; in the assay with COLO 205 colon it was 122%; with DU-145 prostate it was 113%; in the assay on K-562 leukemia, 98.1%. Besides, the growth in the assay on MALME-3M melanoma was 101%; in the assay with MDA-MB-231 breast, 91.4%; with SF-268 CNS, 109%; in the assay with SF-295 CNS, 113%; in the assay on SF-539 CNS it was 100%; in the assay on UACC-257 melanoma, 97.7%. Moreover, in the assay with M14 melanoma, the growth is 108%.

(Values after PubChem BioAssay (NCI).)
